Measurements as given in PubChem BioAssay (NCI).
This is part of a sample that, as a whole, favours compounds with a hit. Of some 83,000 tested, about 20% had one in any assay.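 The endpoint reported here, percent growth, reads 100 for growth as untreated, 0 for no net growth and -100 for all cells dead.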 Active and inactive are the calls of the source. Rule for the calls: active = growth percent below 10; inactive = the rest.

Key:
Assay in all cases: NCI-60 one-dose screen, 48 h (100 = growth as untreated, 0 = no growth, -100 = all killed)
DU-145 prostate = details: 10 µM unless noted
K-562 leukemia = details: 10 µM unless noted
MALME-3M melanoma = details: 10 µM unless noted
MDA-MB-231 breast = details: 10 µM unless noted
RXF 393 renal = details: 10 µM unless noted
SF-268 CNS = details: 10 µM unless noted
SF-295 CNS = details: 10 µM unless noted
SF-539 CNS = details: 10 µM unless noted
UACC-257 melanoma = details: 10 µM
M14 melanoma = details: 10 µM unless noted
HCT-15 colon = details: 10 µM unless noted
HT29 colon = details: 10 µM unless noted
SNB-75 CNS = details: 10 µM unless noted
SNB-19 CNS = details: 10 µM unless noted
U251 CNS = details: 10 µM unless noted
SK-MEL-5 melanoma = details: 10 µM unless noted
UACC-62 melanoma = details: 10 µM unless noted
LOX IMVI melanoma = details: 10 µM unless noted
SK-MEL-28 melanoma = details: 10 µM unless noted
PC-3 prostate = details: 10 µM unless noted

Measured: growth

C#C[C@]1(O)CC[C@H]2[C@@H]3CC=C4c5sc(-c6cccc(F)c6)nc5CC[C@]4(C)[C@H]3CC[C@@]21C
inactive: DU-145 prostate 99.2% | K-562 leukemia 19% | MALME-3M melanoma 95.4% | MDA-MB-231 breast 93.2% | RXF 393 renal 20.7% | SF-268 CNS 85.8% | SF-295 CNS 61.9% | SF-539 CNS 67.3% | UACC-257 melanoma 90% | M14 melanoma 82% | HCT-15 colon 53.5% | HT29 colon 78.4% | SNB-75 CNS 70% | SNB-19 CNS 87.3% | U251 CNS 75% | SK-MEL-5 melanoma 96.4% | UACC-62 melanoma 74.9% | LOX IMVI melanoma 80.8% | SK-MEL-28 melanoma 81.1%

O=[N+]([O-])c1ccc(-c2nnc(SCc3ccc(O)c4ncccc34)n2-c2ccccc2)cc1
inactive: DU-145 prostate 29% | K-562 leukemia 21.2% | MALME-3M melanoma 19.6% | MDA-MB-231 breast 24.8% | RXF 393 renal 16.3% | SF-268 CNS 23.6% | SF-539 CNS 11.7% | UACC-257 melanoma 42.5% | M14 melanoma 24.2% | HCT-15 colon 19.2% | HT29 colon 65.8% | SNB-19 CNS 14.4% | U251 CNS 14% | PC-3 prostate 21% | UACC-62 melanoma 27.7% | SK-MEL-28 melanoma 43.4%
active: SF-295 CNS 5.71% | SK-MEL-5 melanoma 1.12% | LOX IMVI melanoma -19.9%

O=C(/C=C1\C=CN(CCCCF)c2ccccc21)n1ccc2ccccc21
inactive: DU-145 prostate 127% | K-562 leukemia 104% | MALME-3M melanoma 100% | MDA-MB-231 breast 94.9% | RXF 393 renal 126% | SF-268 CNS 121% | SF-295 CNS 106% | SF-539 CNS 98.8% | UACC-257 melanoma 110% | M14 melanoma 101% | HCT-15 colon 102% | HT29 colon 107% | SNB-19 CNS 105% | U251 CNS 105% | PC-3 prostate 103% | SK-MEL-5 melanoma 98.8% | UACC-62 melanoma 89.2% | LOX IMVI melanoma 106% | SK-MEL-28 melanoma 108%

CCCC(=O)NC(c1cccnc1)c1ccc2c(C)ccnc2c1O (stereo unspecified)
active: UACC-257 melanoma 5.9% | M14 melanoma 9.45% | SK-MEL-5 melanoma 4.06% | UACC-62 melanoma -7.84% | LOX IMVI melanoma 9.72%
inactive: DU-145 prostate 30.1% | K-562 leukemia 21.4% | MALME-3M melanoma 21.2% | MDA-MB-231 breast 32.9% | RXF 393 renal 20.4% | SF-268 CNS 21.9% | SF-295 CNS 17.8% | SF-539 CNS 14.6% | HCT-15 colon 26.9% | HT29 colon 20.3% | SNB-19 CNS 37.8% | U251 CNS 26.7% | PC-3 prostate 36.4% | SK-MEL-28 melanoma 30.4%
